# HTR5A ag ctr: HTR5A agonists in luminescence cell assay, primary screen, counter-screen for OPRM1-OPRD1 heterodimer agonist project, full-deck HTS | activation, % at 9.3 µM | cell-based | actives 0.61% (n = 340,000) | 5-hydroxytryptamine receptor 5A (Homo sapiens), P47898 | AID 504692, 2011; in the data active = activation mostly above about 9.5%, no sharp cut-off; inactive = mostly below about 7.6%;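 also: 0% = cells with vehicle only and 100% = reference agonist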
# OPRM1-OPRD1 ag: agonists of OPRM1-OPRD1 heterodimerization, primary screen, cell-based, luminescence; Mu-type opioid receptor (Homo sapiens) + Delta-type opioid receptor (Homo sapiens), …; AID 504326, 2011; cells; activation, % at 9.3 µM; actives 0.3% (n = 340,000);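 also: 0% = vehicle-treated cells and 100% = reference agonist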
# Target sequence (P35372 whole entry, looked up): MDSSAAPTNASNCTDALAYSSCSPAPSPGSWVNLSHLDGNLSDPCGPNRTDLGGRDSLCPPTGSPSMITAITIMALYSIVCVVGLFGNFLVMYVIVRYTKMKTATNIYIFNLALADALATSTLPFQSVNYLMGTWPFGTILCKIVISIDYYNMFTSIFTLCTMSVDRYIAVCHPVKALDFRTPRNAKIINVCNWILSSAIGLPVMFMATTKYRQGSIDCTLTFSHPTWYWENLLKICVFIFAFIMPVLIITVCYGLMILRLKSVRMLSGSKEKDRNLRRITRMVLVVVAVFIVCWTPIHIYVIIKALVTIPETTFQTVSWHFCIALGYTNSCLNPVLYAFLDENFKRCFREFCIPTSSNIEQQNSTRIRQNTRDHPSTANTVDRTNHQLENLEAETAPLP
# Target sequence (P41143 whole entry, looked up): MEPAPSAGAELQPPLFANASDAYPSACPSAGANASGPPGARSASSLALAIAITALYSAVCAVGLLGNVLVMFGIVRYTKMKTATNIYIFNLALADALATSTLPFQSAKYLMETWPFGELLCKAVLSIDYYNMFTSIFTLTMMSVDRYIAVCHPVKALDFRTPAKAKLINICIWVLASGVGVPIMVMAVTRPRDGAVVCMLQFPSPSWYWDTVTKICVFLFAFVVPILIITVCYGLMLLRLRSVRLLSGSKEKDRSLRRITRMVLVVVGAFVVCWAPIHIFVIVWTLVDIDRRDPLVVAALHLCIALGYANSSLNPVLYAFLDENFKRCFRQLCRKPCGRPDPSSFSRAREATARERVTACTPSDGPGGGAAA
# HTR5A inv ctr: HTR5A inverse agonists in luminescence cell assay, primary screen, counter-screen for OPRM1-OPRD1 heterodimer inverse agonist project, full-deck HTS. 5-hydroxytryptamine receptor 5A (Homo sapiens), P47898. HTR5A cell line, inverse agonism. inhibition, % at 9.3 µM. actives 0.083% (n = 340,000). AID 504634, 2011; in the data active = inhibition mostly above about 23%, no sharp cut-off; inactive = mostly below about 18%;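 also: 0% = cells with DMSO and 100% = no-cell wells with DMSO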
# MOR-DOR inv ag: inverse agonists of MOR-DOR heterodimerization, primary screen, cell-based, luminescence; AID 504357, 2011; inhibition, % at 9.3 µM; cell-based MOR-DOR heterodimer luminescence, inverse agonism; actives 0.21% (n = 340,000); Mu-type opioid receptor (Homo sapiens) + Delta-type opioid receptor (Homo sapiens), …; in the data active = inhibition above about 22%, passing the limit was not always enough;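 also: 0% = cells with DMSO and 100% = wells without cells with DMSO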
# OPRM1-D1 ag cf: agonists of MOR-DOR heterodimerization, confirmation, cell-based, luminescence; cells, luminescence complementation; AID 504904, 2011; shares compounds with OPRM1-OPRD1 ag; actives 45% (n = 830); activation, % at 9.3 µM;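 also: 0% = vehicle-treated cells and 100% = reference agonist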
# HTR5A ag ctr2: HTR5A agonists in cells, counter-screen for OPRM1-OPRD1 heterodimer agonist project, cell-based, luminescence | shares compounds with OPRM1-OPRD1 ag | HTR5A agonist counterscreen | activation, % at 9.3 µM | actives 8% (n = 830) | AID 504905, 2011; in the data active = activation above about 17%;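 also: 0% = vehicle-treated cells and 100% = reference agonist response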
# Numbers without * were called inactive; i = inactive; . = no result given. The list is not random: actives were taken first. Their share in the collection is about 1.1%. Rule as the data show it, unless noted: active = activation above about 18%; inactive = the rest.
SMILES,HTR5A ag ctr,OPRM1-OPRD1 ag,HTR5A inv ctr,MOR-DOR inv ag,OPRM1-D1 ag cf,HTR5A ag ctr2
O=C(Nc1ccccc1N1CCOCC1)c1ccc2nc[nH]c2c1,2,19*,-5,-88,16,2
Cc1ccc(C)c(N2CCN(C(=O)CCCOc3cc(=O)n(C)c4ccccc34)CC2)c1,3,-1,24,4,.,.
O=C(N=C1SC2CS(=O)(=O)CC2N1c1ccccc1)C1CCCCC1 (centres undefined),-1,-3,8,14,.,.
Cc1ccc(NC(=O)Nc2cc(Cl)ccc2C2COC(=O)C2=N)cc1 (centres undefined),1,23*,-4,-119,5,39*
Cc1ccc(C(=O)NNC(=O)c2cc(C)nc3ccccc23)cc1,10,1,-26,-5,.,.
CCOC(=O)C1(CCOc2ccccc2)CCN(Cc2cccc(OC)c2)CC1,1,19*,-5,-93,1,93*
CCOc1ccc2nc(NC3=NC(c4ccc(OC)cc4)CC(=O)N3)nc(C)c2c1 (centres undefined),6,13,-25,-77,.,.
CC(C)[C@H](NC(=O)c1ccccc1Cl)C(=O)OCC(=O)NC(=O)NC1CCCC1,2,-1,12,5,.,.
Nc1c(NCCN2CCCCC2)c2ccccc2oc1=O,-2,53*,4,-278,15,4
Cc1ccccc1NS(=O)(=O)c1cc2c3c(c1)C(C)C(=O)N3CCC2 (centres undefined),3,0,-11,-1,.,.
O=C(CCCc1nc2ccccc2s1)Nc1ccc(N2CCOCC2)cc1,2,0,-6,1,.,.
CN(C)/C=C/C(=O)c1ccc(OCCN(C)c2ccccn2)cc1,2,20*,-8,-91,1,-3
N=c1c2ccccc2nc2n1CCCCCCCCCCC2,1,10,2,-51,.,.
Cc1ccc2sc(N(CCCN(C)C)C(=O)c3ccc(S(=O)(=O)N(C)C)cc3)nc2c1C,1,-1,-7,4,.,.
O=C(CN1CCOCC1)Nc1ncc(Cc2ccccc2Cl)s1,5,-1,1,7,.,.
O=C1c2[nH]nc(-c3ccccc3O)c2C(c2ccc(F)cc2)N1Cc1ccco1 (centres undefined),0,20*,0,-100,10,2
Oc1cccc(NC(=S)Nc2ccc(SC(F)F)cc2)c1,-7,32*,19,-193,4,2
CCOC(=O)C1=C(C)N(CCCC(=O)O)C(=O)NC1c1ccccc1OS(=O)(=O)c1ccccc1[N+](=O)[O-] (centres undefined),3,56*,-8,-324,10,9
NC[C@H](Cc1ccccc1)NCCCCC1CCCCC1,-1,1,-14,-4,.,.
COc1ccc(NC(=O)COc2ccccc2C(=O)NCC(c2ccccc2)N(C)C)cc1Cl (centres undefined),-1,64*,-2,i,62*,0
COc1ccc(NS(=O)(=O)c2cccc(C(=O)NCC(c3ccccc3)N(C)C)c2)cc1 (centres undefined),1,3,0,-18,.,.
COc1cc(C2C(C#N)=C(N)OC3=C2C(=O)CCC3)cc2c1OCO2 (centres undefined),3,-4,-11,16,.,.
CCCC(C)C(=O)Nc1ncc(S(=O)(=O)c2ccc([N+](=O)[O-])cc2)s1 (centres undefined),7,21*,-12,-112,-2,2
COc1cc(/C=N/NC(N)=S)ccc1OCC(=O)Nc1ccc(C)c(C)c1,-3,22*,7,-125,10,0
CN(C)CCN(CC1CCCN(Cc2ccccc2F)C1)C(=O)c1ccc(Cl)cc1 (centres undefined),0,0,1,1,.,.
CC1Cc2ccccc2N1C(=O)CN(C)CC(=O)Nc1ccc(F)cc1 (centres undefined),-4,-2,1,6,.,.

# High-throughput results (PubChem)
